Test results as given in PubChem BioAssay (NCATS).
“And” between values parts separate entries of the source, which are not always exact repeats. Equal entries are not always repeated. Inconclusive results are not listed. The source made the active and inactive calls. Unless noted, the call rests on the fitted dose curve.

Legend:
[1] = molecular target: Estrogen receptor (Homo sapiens) (UniProt P03372); assay: qHTS assay for small molecule agonists of estrogen receptor alpha signaling (AID 588514);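 further: 0% = vehicle only and 100% = reference agonist; nearly all actives have a fitted effect of over 70% in size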
Estrogen receptor (Homo sapiens), sequence (P03372 whole entry, looked up): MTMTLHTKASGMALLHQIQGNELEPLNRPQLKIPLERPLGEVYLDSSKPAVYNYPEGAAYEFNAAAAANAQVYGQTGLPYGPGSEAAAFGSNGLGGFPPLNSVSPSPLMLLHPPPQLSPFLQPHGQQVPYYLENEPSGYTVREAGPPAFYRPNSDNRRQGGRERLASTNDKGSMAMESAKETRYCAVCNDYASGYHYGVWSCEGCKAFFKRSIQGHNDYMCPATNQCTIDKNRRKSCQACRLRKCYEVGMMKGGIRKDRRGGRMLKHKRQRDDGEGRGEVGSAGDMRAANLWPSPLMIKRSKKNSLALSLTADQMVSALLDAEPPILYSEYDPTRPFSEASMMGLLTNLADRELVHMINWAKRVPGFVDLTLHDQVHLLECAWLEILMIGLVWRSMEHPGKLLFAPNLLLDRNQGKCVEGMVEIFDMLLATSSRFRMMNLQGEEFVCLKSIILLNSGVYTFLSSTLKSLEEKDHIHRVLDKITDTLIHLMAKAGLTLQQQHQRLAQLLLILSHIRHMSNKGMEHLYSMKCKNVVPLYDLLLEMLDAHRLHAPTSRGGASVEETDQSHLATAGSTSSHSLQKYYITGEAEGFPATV
Outline: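 ER-alpha-UAS-bla GripTite HEK293 cells, 5000/well in 2% charcoal/dextran-stripped FBS medium, treated with compound titrations 18 h at 37 C. CCF4 beta-lactamase read by fluorescence after 2 h RT; normalised to 20 nM 17-beta-estradiol (100%) and DMSO (0%), Hill fit for EC50 and efficacy.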

[2] = molecular target: Glucocorticoid receptor (Homo sapiens) (UniProt P04150); assay: qHTS assay for small molecule agonists of glucocorticoid receptor signaling (AID 588532; active means well fitted curve in the direction sought with a large enough effect in the signal ratio, with a control signal flat; the % refers to the signal ratio;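 further: 100% = dexamethasone at 0.1 µM and 0% = DMSO only wells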); settings: HeLa MMTV-bla, beta-lactamase ratio, agonist, 18 h; activation: stronger effect = higher value, percent of dexamethasone control, DMSO zero
Glucocorticoid receptor (Homo sapiens), sequence (P04150 whole entry, looked up): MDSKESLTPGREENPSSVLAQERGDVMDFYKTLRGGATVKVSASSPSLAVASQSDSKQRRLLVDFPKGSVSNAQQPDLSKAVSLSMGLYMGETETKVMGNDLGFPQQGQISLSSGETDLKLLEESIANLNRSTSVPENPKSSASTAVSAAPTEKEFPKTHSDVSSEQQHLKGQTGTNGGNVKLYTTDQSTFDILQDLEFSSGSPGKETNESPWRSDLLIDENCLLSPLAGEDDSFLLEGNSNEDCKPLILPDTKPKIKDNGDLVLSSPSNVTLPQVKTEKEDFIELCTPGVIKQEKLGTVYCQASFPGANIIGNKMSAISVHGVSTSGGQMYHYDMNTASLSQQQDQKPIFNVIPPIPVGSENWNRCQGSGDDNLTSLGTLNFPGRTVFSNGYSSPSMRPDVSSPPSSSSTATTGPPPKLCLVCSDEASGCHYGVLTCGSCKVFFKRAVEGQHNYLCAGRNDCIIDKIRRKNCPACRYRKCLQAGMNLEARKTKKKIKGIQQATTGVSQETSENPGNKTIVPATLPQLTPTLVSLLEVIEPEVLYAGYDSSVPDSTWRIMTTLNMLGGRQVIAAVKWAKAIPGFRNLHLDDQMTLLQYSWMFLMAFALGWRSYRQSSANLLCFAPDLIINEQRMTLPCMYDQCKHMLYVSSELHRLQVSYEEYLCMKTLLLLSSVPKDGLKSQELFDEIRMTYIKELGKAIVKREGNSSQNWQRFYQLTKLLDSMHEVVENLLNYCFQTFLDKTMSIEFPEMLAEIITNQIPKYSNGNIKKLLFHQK
Outline: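 Stimulation of a glucocorticoid response element-driven beta-lactamase gene was measured in HeLa cells. Responses were scaled between DMSO basal and 0.1 uM dexamethasone, then fitted for half-maximal stimulation.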

[3] = molecular target: Glucocorticoid receptor (Homo sapiens) (UniProt P04150); assay: qHTS assay for small molecule antagonists of glucocorticoid receptor signaling (AID 588533; active means well fitted inhibition curve with a large enough effect in the signal ratio, with a control signal flat, not every such curve was filed as active; the % refers to the signal ratio;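 further: cells stimulated with 2 nM dexamethasone as agonist; on the % scale 0 is the no-effect control and ±100 the full control effect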)
Outline: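 Antagonist-mode qHTS: compound titrations added to GRE-bla HeLa cells, then dexamethasone 2 nM final; 18 h, 37 C. CCF4 FRET fluorescence normalized to dexamethasone and DMSO; IC50 from Hill fit.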

[4] = molecular target: Peroxisome proliferator-activated receptor delta (Homo sapiens) (UniProt Q03181); assay: qHTS assay for small molecule agonists of peroxisome proliferator-activated receptor delta signaling (AID 588534);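 further: 0% = DMSO basal wells and 100% = positive control agonist at 10 µM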
Peroxisome proliferator-activated receptor delta (Homo sapiens), sequence (Q03181 whole entry, looked up): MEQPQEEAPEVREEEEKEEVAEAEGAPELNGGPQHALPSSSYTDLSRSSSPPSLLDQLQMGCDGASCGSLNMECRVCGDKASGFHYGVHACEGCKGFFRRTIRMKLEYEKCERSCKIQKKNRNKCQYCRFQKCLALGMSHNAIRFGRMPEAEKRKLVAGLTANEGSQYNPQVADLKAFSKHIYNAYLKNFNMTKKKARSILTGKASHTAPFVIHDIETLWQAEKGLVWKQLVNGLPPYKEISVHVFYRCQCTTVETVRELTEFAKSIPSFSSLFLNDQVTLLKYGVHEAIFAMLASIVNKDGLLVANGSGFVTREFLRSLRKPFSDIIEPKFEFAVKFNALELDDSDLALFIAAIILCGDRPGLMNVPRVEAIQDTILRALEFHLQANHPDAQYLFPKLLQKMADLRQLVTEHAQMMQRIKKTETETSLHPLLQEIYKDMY
Outline: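 Cells carrying a PPAR-delta beta-lactamase reporter were treated with compounds for 18 h at 37 °C in agonist mode. CCF4 fluorescence was read after 2 h; EC50 and efficacy from Hill fits.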

[5] = molecular target: Peroxisome proliferator-activated receptor gamma (Homo sapiens) (UniProt P37231); assay: qHTS assay for small molecule agonists of peroxisome proliferator-activated receptor gamma signaling (AID 588536; active means well fitted curve in the direction sought with a large enough effect in the signal ratio, with a control signal flat, not every such curve was filed as active; the % refers to the signal ratio;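 further: 0% = DMSO basal wells and 100% = rosiglitazone at 2 µM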)
Peroxisome proliferator-activated receptor gamma (Homo sapiens), sequence (P37231 whole entry, looked up): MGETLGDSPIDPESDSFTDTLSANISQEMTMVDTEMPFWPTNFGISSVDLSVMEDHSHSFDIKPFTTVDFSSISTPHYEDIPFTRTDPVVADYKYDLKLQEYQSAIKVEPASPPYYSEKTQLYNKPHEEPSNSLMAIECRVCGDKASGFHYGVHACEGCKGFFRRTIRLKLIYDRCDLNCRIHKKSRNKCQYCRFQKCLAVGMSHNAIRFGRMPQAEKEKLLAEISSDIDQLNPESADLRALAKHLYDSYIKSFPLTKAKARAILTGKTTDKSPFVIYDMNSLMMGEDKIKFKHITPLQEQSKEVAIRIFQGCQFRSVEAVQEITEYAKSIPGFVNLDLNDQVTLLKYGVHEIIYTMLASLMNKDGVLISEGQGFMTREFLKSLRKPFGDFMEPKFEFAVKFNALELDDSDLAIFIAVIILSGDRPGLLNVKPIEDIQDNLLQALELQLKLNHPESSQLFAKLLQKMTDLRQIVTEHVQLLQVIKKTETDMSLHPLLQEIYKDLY
Outline: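 Ratiometric blue/green fluorescence (405 nm excitation; 460 and 530 nm emission) from CCF4-loaded HEK293 reporter cells serves as signal. Exposure to test compounds lasts 16 h at 37 C in medium containing 1% charcoal/dextran-treated serum.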

[6] = molecular target: Vitamin D3 receptor (Homo sapiens) (UniProt P11473); assay: qHTS assay for small molecule agonists of vitamin D receptor signaling (AID 588543);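 further: 0% = DMSO basal and 100% = reference agonist control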
Vitamin D3 receptor (Homo sapiens), sequence (P11473 whole entry, looked up): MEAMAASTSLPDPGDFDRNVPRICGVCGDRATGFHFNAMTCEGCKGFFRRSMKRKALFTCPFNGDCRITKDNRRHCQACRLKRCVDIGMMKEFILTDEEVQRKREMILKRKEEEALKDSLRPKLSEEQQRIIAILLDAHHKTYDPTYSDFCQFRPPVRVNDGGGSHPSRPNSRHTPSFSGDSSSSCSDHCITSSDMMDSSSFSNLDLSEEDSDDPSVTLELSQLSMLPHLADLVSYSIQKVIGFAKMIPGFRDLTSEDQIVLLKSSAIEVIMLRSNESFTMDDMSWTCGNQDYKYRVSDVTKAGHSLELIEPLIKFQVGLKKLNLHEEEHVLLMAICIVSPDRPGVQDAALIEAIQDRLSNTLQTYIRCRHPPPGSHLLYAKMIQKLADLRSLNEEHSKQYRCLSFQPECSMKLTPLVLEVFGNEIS
Outline: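 Agonist-mode beta-lactamase reporter: HEK293T VDR-UAS-bla cells in charcoal-stripped 2% FBS, compound series 16 h 37 C, CCF4 2 h RT. EC50 from Hill fit, scaled against DMSO and 50 nM calcitriol control.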

[7] = qHTS assay for small molecule agonists of retinoid X receptor alpha signaling (AID 588544); settings: HEK293T RXRa-UAS-bla, beta-lactamase reporter, 18 h; 530 nm emission; further: potency means the concentration at half of the fitted maximal effect;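 on activation: 0% = DMSO basal wells and 100% = reference agonist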
[8] = molecular target: Retinoic acid receptor RXR-alpha (Homo sapiens) (UniProt P19793); assay: as above
Retinoic acid receptor RXR-alpha (Homo sapiens), sequence (P19793 whole entry, looked up): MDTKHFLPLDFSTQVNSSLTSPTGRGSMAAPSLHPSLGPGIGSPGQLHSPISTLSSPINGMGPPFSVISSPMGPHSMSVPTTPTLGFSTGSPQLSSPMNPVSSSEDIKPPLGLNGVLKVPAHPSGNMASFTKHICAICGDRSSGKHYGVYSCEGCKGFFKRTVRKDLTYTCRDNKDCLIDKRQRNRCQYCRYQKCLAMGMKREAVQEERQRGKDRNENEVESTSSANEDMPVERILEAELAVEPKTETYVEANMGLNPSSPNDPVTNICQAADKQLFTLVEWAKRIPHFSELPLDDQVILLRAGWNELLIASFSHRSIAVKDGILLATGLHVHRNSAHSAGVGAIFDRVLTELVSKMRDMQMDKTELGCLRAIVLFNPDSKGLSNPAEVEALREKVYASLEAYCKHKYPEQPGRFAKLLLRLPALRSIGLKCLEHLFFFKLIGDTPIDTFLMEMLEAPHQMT

[9] = molecular target: Thyroid hormone receptor beta (Homo sapiens) (UniProt P10828); assay: qHTS assay for small molecule agonists of thyroid hormone receptor beta signaling (AID 588545)
Thyroid hormone receptor beta (Homo sapiens), sequence (P10828 whole entry, looked up): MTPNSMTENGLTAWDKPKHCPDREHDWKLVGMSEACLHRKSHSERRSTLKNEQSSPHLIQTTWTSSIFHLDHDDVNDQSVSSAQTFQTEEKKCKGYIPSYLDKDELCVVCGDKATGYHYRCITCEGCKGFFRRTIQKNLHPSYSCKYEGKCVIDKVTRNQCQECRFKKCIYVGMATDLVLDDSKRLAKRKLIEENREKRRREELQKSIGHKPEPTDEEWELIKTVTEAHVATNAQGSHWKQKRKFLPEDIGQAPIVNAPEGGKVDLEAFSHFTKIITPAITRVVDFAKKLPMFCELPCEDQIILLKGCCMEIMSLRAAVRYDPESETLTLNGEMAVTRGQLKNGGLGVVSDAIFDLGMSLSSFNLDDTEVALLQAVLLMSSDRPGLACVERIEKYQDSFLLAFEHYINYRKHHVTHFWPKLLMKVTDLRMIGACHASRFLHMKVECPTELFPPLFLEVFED
Outline: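 Agonist activity was read as beta-lactamase CCF4 fluorescence (405 ex, 460/530 em), scaled between DMSO (0%) and 10 nM T3 (100%), then Hill-fitted for EC50 and efficacy. HEK 293 TR-UAS-bla cells in 2% charcoal/dextran FBS medium were exposed 18 h at 37 C.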

[10] = qHTS assay for small molecule antagonists of retinoid X receptor alpha signaling (AID 588546; active means well fitted inhibition curve with a large enough effect in the signal ratio, with a control signal flat, not every such curve was filed as active; the % refers to the signal ratio;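 further: cells stimulated with 9-cis-retinoic acid as agonist; on the % scale 0 is the no-effect control and ±100 the full control effect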); settings: HEK293T RXRa-UAS-bla, beta-lactamase ratio, antagonist mode; measured here: W530 green channel, cytotoxicity proxy
Outline: (§1)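 Beta-lactamase reporter inhibition, read as CCF4 fluorescence ratio (ex 405, em 460/530 nm) after 2 h at RT. HEK293T UAS-bla cells, 2500/well, were stimulated with 9-cis-RA at 500 or 100 nM final alongside test compound for 18 h at 37 C.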

[11] = molecular target: Retinoic acid receptor RXR-alpha (Homo sapiens) (UniProt P19793); assay: as above; settings: HEK293T RXRa-UAS-bla, beta-lactamase ratio, antagonist mode
Outline: as §1

[12] = molecular target: Thyroid hormone receptor beta (Homo sapiens) (UniProt P10828); assay: qHTS assay for small molecule antagonists of thyroid hormone receptor beta signaling (AID 588547; active means well fitted inhibition curve with a large enough effect in the signal ratio, with a control signal flat, not every such curve was filed as active; the % refers to the signal ratio;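 further: cells stimulated with 0.4 nM T3 agonist during compound exposure; series mostly up to about 77 µM; on the % scale 0 is the no-effect control and ±100 the full control effect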); settings: TR-UAS-bla HEK293, beta-lactamase ratio, antagonist mode, 18 h
Outline: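 TR-UAS-bla GripTite HEK293 cells in 2% charcoal/dextran FBS medium were preincubated 4 h at 37 C, given compound (0.59 nM to 92 uM) plus 0.4 nM T3 (final) for 18 h, then CCF4 for 2 h at RT; Hill fit gave IC50.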

[13] = qHTS assay for small molecule activators of the p53 signaling pathway (AID 651743; active means well fitted activation curve with a large enough effect in the signal ratio, not every such curve was filed as active; the % refers to the signal ratio; further: series mostly up to about 92 µM; % of control where 0% means no effect); settings: HCT-116 p53RE-bla, beta-lactamase FRET ratio, 16 h; activation: stronger effect = higher value
Outline: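 Cell-based beta-lactamase reporter (p53 response elements, HCT-116 background). After a 5-hour preincubation, cells received compound for 16 hours at 37 C; substrate development ran 2 hours at room temperature.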

[14] = qHTS assay for environmental chemicals that activate the Aryl hydrocarbon Receptor (AhR) signaling pathway (AID 651777; active means well fitted curve in the direction sought with a large enough effect; an effect the other way counts as inactive or inconclusive; further: nearly all actives have a fitted effect of over 15% in size; further: potency means the concentration at half of the fitted maximal effect; on activation: % of control where 0% means no effect); settings: 1A2-DRE human hepatoma cells, luciferase, 24 h; activation: stronger effect = higher value
Outline: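 Human hepatoma 1A2-DRE cells stably carrying a DRE/CYP1A2 promoter–luciferase reporter, 1,200 cells/well, exposed to compound 24 hr at 37 C. Luciferase read by One-Glo luminescence after 30 min at room temperature; increased signal marks AhR activation.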

[15] = molecular target: Peroxisome proliferator-activated receptor alpha (Homo sapiens) (UniProt Q07869); assay: qHTS assay for small molecule agonists of the peroxisome proliferator-activated receptor alpha (PPARalpha) signaling pathway (AID 651778; active means well fitted curve in the direction sought with a large enough effect; an effect the other way counts as inactive or inconclusive; further: potency means the concentration at half of the fitted maximal effect; on max response: % of control where 0% means no effect); settings: PathHunter PPARalpha complementation, chemiluminescence, 6 h; max response: stronger effect = higher value
Peroxisome proliferator-activated receptor alpha (Homo sapiens), sequence (Q07869 whole entry, looked up): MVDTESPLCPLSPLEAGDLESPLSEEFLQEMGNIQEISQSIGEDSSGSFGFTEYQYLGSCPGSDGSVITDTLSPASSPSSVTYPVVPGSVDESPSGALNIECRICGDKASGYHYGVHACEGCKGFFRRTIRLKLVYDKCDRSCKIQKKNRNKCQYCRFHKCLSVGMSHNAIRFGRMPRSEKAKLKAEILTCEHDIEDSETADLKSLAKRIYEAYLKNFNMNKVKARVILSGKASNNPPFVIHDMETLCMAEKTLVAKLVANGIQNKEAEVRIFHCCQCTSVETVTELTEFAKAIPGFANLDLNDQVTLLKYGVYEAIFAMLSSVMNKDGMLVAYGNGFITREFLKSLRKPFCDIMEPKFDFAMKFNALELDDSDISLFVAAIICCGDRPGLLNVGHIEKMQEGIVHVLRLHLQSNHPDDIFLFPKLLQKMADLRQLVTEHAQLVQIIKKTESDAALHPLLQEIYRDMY
Outline: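 Cells plated at 2,000/well and held overnight at 37 C, 5% CO2, then compound added by pin tool for 6 hr; after PathHunter detection reagent and 60 min at room temperature, chemiluminescence from enzyme complementation was read.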

[16] = qHTS assay for small molecule agonists of the antioxidant response element (ARE) signaling pathway measured by Nrf2-dependant transcriptional activity (AID 720636; active means well fitted curve in the direction sought with a large enough effect in the repeat runs; an effect the other way counts as inactive or inconclusive; further: % of control where 0% means no effect)
Outline: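 ARE-luc HepG2 cells carrying an Nrf2-responsive luciferase reporter, in medium with 1% dialyzed FBS, exposed to compound for 16 hr at 37 C, 5% CO2. Luminescence read 30 min after ONE-Glo addition.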

[17] = qHTS assay for small molecule agonists of the antioxidant response element (ARE) signaling pathway measured by Nrf2-dependant transcriptional activity - cell viability counter screen (AID 720653; active means well fitted curve in the direction sought with a large enough effect in the repeat runs; an effect the other way counts as inactive or inconclusive; further: on the % scale 0 is the no-effect control and ±100 the full control effect); settings: ARE-bla HepG2 viability, CellTiter-Glo ATP luminescence, 16 h; max response: stronger effect = lower value
Outline: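 ARE-bla HepG2 cells (2,000/well) rested 5 hrs at 37C/5% CO2, then exposed to compounds in DMSO for 16 hrs. Viability was read in the same wells as intracellular ATP by luminescence, 30 min at room temperature after reagent addition.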

[18] = qHTS assay for cell viability of HEK293 cells (AID 743288; active means well fitted curve in the direction sought with a large enough effect; an effect the other way counts as inactive or inconclusive; further: on the % scale 0 is the no-effect control and ±100 the full control effect; nearly all actives have a fitted effect of over 50% in size); settings: ATP luminescence (CellTiter-Glo), 18 h; max response: stronger effect = lower value
Outline: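 Total intracellular ATP, measured with a luciferase-coupled reagent, indicates the number of viable HEK293 cells. Exposure to test chemicals lasts 18 h at 37 C in 1,536-well format at 2,000 cells/well.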

[19] = molecular target: Nuclear receptor subfamily 1 group I member 2 (Rattus norvegicus) (UniProt Q9R1A7); assay: qHTS assay for small molecule activators of the rat pregnane X receptor (rPXR) signaling pathway (AID 651751; call rule not given here; further: 0% is about no effect); settings: rPXR reporter cells, luciferase (One-Glo), 24 h
Nuclear receptor subfamily 1 group I member 2 (Rattus norvegicus), sequence (Q9R1A7 whole entry, looked up): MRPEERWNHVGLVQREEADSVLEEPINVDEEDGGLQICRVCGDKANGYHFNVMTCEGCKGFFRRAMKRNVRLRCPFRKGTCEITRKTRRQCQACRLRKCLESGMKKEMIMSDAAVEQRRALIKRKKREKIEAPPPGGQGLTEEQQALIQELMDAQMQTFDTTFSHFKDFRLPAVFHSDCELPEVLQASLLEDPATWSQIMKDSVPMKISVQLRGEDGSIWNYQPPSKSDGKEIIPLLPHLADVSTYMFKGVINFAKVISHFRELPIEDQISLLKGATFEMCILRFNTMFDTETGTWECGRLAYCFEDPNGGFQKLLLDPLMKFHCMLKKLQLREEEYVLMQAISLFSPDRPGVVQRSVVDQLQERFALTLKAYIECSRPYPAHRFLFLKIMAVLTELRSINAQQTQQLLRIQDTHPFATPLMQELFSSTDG

[20] = qHTS assay for cell viability of the p53RE-bla HCT-116 cell line (AID 743292; active means well fitted curve in the direction sought with a large enough effect; an effect the other way counts as inactive or inconclusive; further: on the % scale 0 is the no-effect control and ±100 the full control effect; nearly all actives have a fitted effect of over 55% in size)
Outline: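 CellSensor p53RE-bla HCT-116 cells (4,000/well) pre-incubated 5 h at 37 C, then exposed to compounds in DMSO for 16 h at 37 C. Viability read as ATP content by CellTiter-Glo luminescence after 30 min at room temperature.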

C=CCOC(=O)C(C)(C)OC(=O)c1cc(-n2c(=O)cc(C(F)(F)F)n(C)c2=O)ccc1Cl
inactive: Potency [1] | activation [2] -1.05% | Potency [3] | outcome [4] | Potency [5] | outcome [6] | Potency [8] | Potency [9] | max response [11] 23.7% | activity change % (negative = inhibition) [12] -9.78% | activation [13] 4.39% | activation [14] 1.35% | max response [15] 2.63% | Potency [16] | max response [17] -16.6% | max response [18] -6.91%
-7.31%: max response [7]
-18.1%: max response [10]

CN(C)P(=O)(N(C)C)N(C)C
-10.5%: max response [10]
inactive: Potency [1] | outcome [4] | Potency [5] | outcome [6] | Potency [8] | activity change % (negative = inhibition) [12] -0.373% | activation [14] 0.845% | max response [15] 0.0783% | max response [17] -5.07% | max response [18] 0.472% | max response [19] -0.946%
-16.8%: max response [7]

CNP(=O)(OC)Oc1ccc(C(C)(C)C)cc1Cl (centres undefined)
inactive: Potency [1] | activation [2] 0.207% | outcome [4] | outcome [6] | Potency [8] | Potency [9] | max response [11] 11.9% | activation [13] 6.28% | activation [14] 5.81% | max response [15] -2.32% | max response [17] 8.45% | max response [18] -10.1% | Potency [20] | max response [19] 11.5%
2.01%: max response [10]
10.3%: max response [7]

CCOP(OCC)OCC
inactive: Potency [1] | Potency [5] | Potency [8] | Potency [9] | max response [11] -9.86% | activity change % (negative = inhibition) [12] 9.21% | activation [14] 1.72% | max response [15] -2.48% | Potency [16] | max response [17] -4.24% | max response [18] 0.538% | Potency [20] | max response [19] 0.674%
-5.06%: max response [10]
-0.591%: max response [7]

CC1(C)[C@H](C=C(Cl)Cl)[C@H]1C(=O)O[C@H](C#N)c1ccc(F)c(Oc2ccccc2)c1
inactive: Potency [1] | activation [2] -0.69% and -0.284% | Potency [3] | outcome [4] | Potency [5] | outcome [6] | Potency [9] | max response [11] -6.52% | activity change % (negative = inhibition) [12] -23.6% | activation [13] -1.98% and 0.257% | activation [14] 1.36% and 3.44% | max response [15] -0.256% and -0.375% | Potency [16] | max response [17] -5.83% and -7.88% | max response [18] -3.74% and -16.6%
-5.65%: max response [10]

CCCCNC(=O)OCC#CI
inactive: Potency [1] | outcome [4] | max response [11] -22.6% | activation [13] -1.36% | activation [14] -10.9% | max response [15] -2.4% | Potency [16] | Potency [20]
2.86%: max response [10]

CCC(C)(C)c1ccc(O)c(C(C)(C)CC)c1
inactive: Potency [1] | activation [2] 5.63% | outcome [4] | Potency [5] | outcome [6] | max response [11] 0.417% | activation [14] -1.01% | Potency [16] | max response [17] -16.3% | max response [18] -2.63% | max response [19] 3.81%
-12.2%: max response [10]
active: Potency [15] 35.5 µM

CC(C)(C)C(=O)[C@@H](Oc1ccc(Cl)cc1)n1cncn1
inactive: Potency [1] | activation [2] 6.65% | Potency [3] | outcome [4] | Potency [5] | outcome [6] | Potency [8] | Potency [9] | max response [11] 9.68% | activity change % (negative = inhibition) [12] -10.6% | activation [13] 0.216% | activation [14] 5.12% | max response [15] -2.73% | Potency [16] | max response [17] 0.855% | max response [18] -4.89% | Potency [20]
-6.66%: max response [10]
9.03%: max response [7]

CCCCCCCCCCCCCCC(Br)C(=O)O (centres undefined)
active: Potency [8] 31.6 µM | Potency [15] 14.1 µM
-6.32%: max response [7]
6.53%: max response [10]
inactive: Potency [1] | activation [2] -1.04% | Potency [3] | outcome [6] | max response [11] -14.5% | activation [14] -0.608% | max response [17] 1.85% | max response [19] -4.78%

CCOC(=O)Nc1cccc(OC(=O)Nc2ccccc2)c1
inactive: Potency [1] | activation [2] -3.53% | Potency [3] | outcome [4] | Potency [5] | outcome [6] | Potency [8] | Potency [9] | max response [11] -20.8% | activity change % (negative = inhibition) [12] 5.59% | activation [13] -3.18% | max response [15] -0.828% | max response [17] -18.4% | max response [18] -5.43% | Potency [20]
2.58%: max response [7]
0.0057%: max response [10]
active: Potency [14] 44.7 µM

N#CN=C1SCCN1Cc1ccc(Cl)nc1
-7.22%: max response [10]
6.15%: max response [7]
inactive: Potency [1] | activation [2] 0.0374% | outcome [4] | Potency [8] | Potency [9] | activity change % (negative = inhibition) [12] -1.19% | activation [13] 1.82% | activation [14] 1.96% | max response [15] -1.13% | Potency [16] | max response [17] -4.44% | Potency [20] | max response [19] 2.62%

CON(C)C(=O)Nc1ccc(Cl)c(Cl)c1
active: Potency [14] 35.5 µM
inactive: Potency [1] | activation [2] -2.11% | Potency [3] | outcome [4] | Potency [5] | Potency [8] | Potency [9] | max response [11] -0.419% | activation [13] 0.565% | max response [15] -1.01% | max response [17] -26.6% | max response [18] -2.77%
-3.25%: max response [7]
-15.9%: max response [10]
